Screening results deposited in PubChem by several laboratories.
Only some compounds are listed: those with a hit (about 3.3% of all), similar ones and a draw of the others.
HNF4A DNA FP: change in binding of human HNF4A to DNA, primary screen, biochemical, fluorescence polarization, FITC-DNA; Hepatocyte nuclear factor 4-alpha (Homo sapiens), P41235; 1 h; activity change, % at 10 µM; 0.3% of 360,000 active; AID 1224865, 2016; in the data active = activity change above about 30%, passing the limit was not always enough
CTSL1 counter: Fasciola hepatica cathepsin L1 inhibitors, primary screen, counter-screen for PFM18AAP inhibitor project, biochemical, QFRET, fluorogenic peptide substrate; inhibition, % at 5.96 µM; 0.49% of 300,000 active; recombinant F. hepatica cathepsin L1, Z-Leu-Arg-MCA fluorescence; AID 1906, 2009;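 active = inhibition above the mean of all tested compounds plus 3 SD, set per screening campaign, cut at about 17% in these data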;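 also: 0% = plate median of test compound wells and 100% = 1 µM Z-Phe-Ala-diazomethylketone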
Rpn11 inh: Rpn11 (PSMD14) deubiquitinase inhibitors, primary screen, biochemical, fluorescence polarization, uHTS. 26S proteasome non-ATPase regulatory subunit 14 (Homo sapiens), O00487. human 26S proteasome, Ub4-pepOG fluorescence polarization; 20S core pre-blocked with epoxomicin. inhibition, % at 20 µM. 0.59% of 360,000 active;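 active = inhibition at 20 µM, scaled to each plate's controls, above about 33%, limit read from the data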
NRP1-CendR mod: modulators of CendR peptide binding to NRP-1, primary screen, biochemical, fluorescence polarization, uHTS; Neuropilin-1 (Homo sapiens), O14786; FAM-RPARPAR peptide binding to NRP-1; 0.85% of 360,000 active; inhibition, % at 25 µM;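 active = inhibition or corrected inhibition above about 18%, plus a signal ratio from 0.5 to 1.5, limit read from the data, passing the limit was not always enough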
PHOSPHO1 inh: PubChem AID 1565 | Phosphoethanolamine/phosphocholine phosphatase (Homo sapiens), Q8TCT1 | inhibition, % at 13.3 µM | recombinant PHOSPHO1, absorbance phosphatase assay | 1.1% of 290,000 active; in the data active = inhibition above about 60%
TPT1 inh: Candida albicans TPT1 enzyme inhibitors, primary screen, biochemical, fluorescence polarization; inhibition, % at 5 µM; recombinant caTPT1, FP RNA substrate dephosphorylation; 0.81% of 300,000 active; AID 1962, 2009; tRNA 2'-phosphotransferase TPT1 (Candida albicans SC5314);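 active = inhibition above the mean of all tested compounds plus 3 SD, set per screening campaign, cut at about 24% in these data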;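 also: plate controls were DMSO alone for no effect and ferristatin control at 100 nM for full effect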
* marks the source's active call; other numbers are inactive results; / = no result given.

SMILES	HNF4A DNA FP	CTSL1 counter	Rpn11 inh	NRP1-CendR mod	PHOSPHO1 inh	TPT1 inh
CCCC(C(=O)Nc1ccc(S(=O)(=O)Nc2ncccn2)cc1)c1ccccc1 (centres undefined)	34*	-2	2	-2	-11	-3
Cc1ccc(Cl)cc1Nc1nc(-c2sc(NC(=O)c3cccc(Cl)c3)nc2C)cs1	/	-1	/	/	-32	6
CCC(C)N1C(=O)S/C(=C/c2ccc(N3CCOCC3)cc2C)C1=O (centres undefined)	3	0	5	-23	-3	19
CCC1=NN(C(=O)C(=O)Nc2ccccc2OC)C(O)(C(F)(F)F)C1 (centres undefined)	-1	1	-9	-3	-90	1
OCc1ccccc1OCCCOc1cccc2cccnc12	3	-4	0	33*	45	0
Cc1c(O)ccc(/C(Cc2ccc3ccccc3n2)=N\O)c1O	5	-32	-1	-2	12	-4
O=C1/C(=C\c2ccco2)SC(=S)N1c1ccc(O)cc1	2	1	2	6	-3	6
Cc1ccc(NCc2n[nH]c(=S)n2-c2ccccc2)cc1	2	-3	8	7	-3	0
Nn1c(-c2ccco2)n[nH]c1=S	0	5	-3	-6	86*	1
S=c1[nH]nc(Nc2cccc(Cl)c2)s1	1	3	-2	11	80*	0
COc1ccccc1NC(=S)N(Cc1ccco1)Cc1cc2cc(C)c(C)cc2[nH]c1=O	0	-4	13	-7	3	5
CC(Cc1ccccn1)NC(=O)c1ccc(OC2CCN(Cc3ccccn3)CC2)cc1 (centres undefined)	-1	0	-3	6	8	-2
O=C(COc1ccc2c3c(c(=O)oc2c1)CCCC3)NCCN1CCOCC1	6	3	-7	24*	53	1
CC1CN(C(=O)c2ccccc2NS(=O)(=O)c2ccc(Cl)cc2)CC(C)O1 (centres undefined)	-4	/	1	19*	/	/
CC(C)CC(=O)N(c1nnc(-c2cccnc2)s1)C1CCCC1	2	-6	1	4	/	1
Cc1ccc(C2CC2c2n[nH]c(=S)n2-c2ccc(Cl)cc2)cc1 (centres undefined)	-4	-1	1	-6	74*	-5
Cc1ccc(OC(C)C(=O)Nc2ccccc2C(=O)N2CCOCC2)cc1 (centres undefined)	-1	1	-1	2	42	2
COc1cc(OC)c2c(c1)C(=O)c1cc(OC)cc(OC)c1C2=O	6	1	11	-5	107*	-12
CC(C)C[C@H](NC(=O)N1c2ccccc2NC(=O)[C@@H]1C(C)C)C(=O)N1CCC[C@@H]1C(=O)O	2	3	-6	-7	40	1
CCOC(=O)c1c(C)oc(/N=C/c2ccccc2O)c1C#N	0	17*	-2	5	11	-1
O=C(CSc1cccc[n+]1[O-])Nc1cc(Cl)ccc1[N+](=O)[O-]	1	/	-4	6	/	/
O=S(c1ccccc1)C(c1ccccc1)c1ccccc1 (centres undefined)	-1	/	2	-5	/	/
Cc1ccc(-n2c(N)c(C(=O)N3CCOCC3)sc2=S)cc1	5	1	4	1	76*	-4
O=C(NCc1ccccc1)c1cccc(S(=O)(=O)N2CCCCC2)c1	0	-3	-2	31*	35	0
Cn1cccc1/C=N\NC(=O)Cc1ccc(Br)c2ccccc12	0	2	-9	-10	-3	12
